Measured values reported in PubChem BioAssay AID1159580 (chemical genetic matrix, 2015).
Values joined by “and” are separate entries in the source; they are usually repeats but may differ in a detail not shown here. Equal values may be shown once. The whole screen tested about 5,500 compounds, of which about 2,000 (36%) were called active. Roughly 18% stayed inconclusive and do not appear here. Cut-off read from the data, not from the text of the source: active = normalized growth mostly below about 0.91 (no sharp cut-off); inconclusive = no clear call, values can overlap the other calls; inactive = mostly above about 0.92. The list shows a part of the results.

Experiment: chemical genetic growth profiling, strain panel (AID 1159580);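 note: tested at 20 µM; growth read once vehicle control cultures reached saturation at 30 °C; 1 = growth at the plate median or of vehicle wells; lower values mean less growth of the strain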
Details: S. cerevisiae deletion strains, growth OD

Measured: normalized growth

COC(=O)CCC(C)[C@H]1CCC2C3C(C[C@H](O)[C@@]21C)[C@@]1(C)CC[C@@H](O)C[C@H]1C[C@H]3O (some centres undefined)
inactive: locus YAL013W, strain DEP1, hits give low values 1.03 | locus YAL021C, strain ccr4, hits give low values 1.01 | locus YAL026C, strain drs2, hits give low values 0.997 | locus YAL030W, strain snc1, hits give low values 1.01 | locus YBL061C, strain skt5, hits give low values 1.01 | locus YBR009C, strain hhf1, hits give low values 1 | locus YBR021W, strain FUR4, hits give low values 0.952 | locus YBR023C, strain chs3, hits give low values 1 | locus YBR171W, strain sec66, hits give low values 1.01 | locus YBR229C, strain ROT2, hits give low values 1.03 | locus YBR279W, strain paf1, hits give low values 1.01 | locus YCL011C, strain gbp2, hits give low values 1.02 | locus YCL016C, strain dcc1, hits give low values 1.02 | locus YCL029C, strain bik1, hits give low values 1.04 | locus YCL061C, strain MRC1, hits give low values 1.02 | locus YCL069W, strain vba3, hits give low values 1 | locus YCR088W, strain abp1, hits give low values 1.02 | locus YDL005C, strain med2, hits give low values 0.999 | locus YDL035C, strain GPR1, hits give low values 1.01 | locus YDL040C, strain nat1, hits give low values 1.01 | locus YDL074C, strain BRE1, hits give low values 0.983 | locus YDL101C, strain DUN1, hits give low values 1.01 | locus YDL185W, strain tfp1, hits give low values 1.02 | locus YDL192W, strain arf1, hits give low values 1.02 | locus YDR001C, strain nth1, hits give low values 1.01 | locus YDR069C, strain doa4, hits give low values 1 | locus YDR101C, strain arx1, hits give low values 1.01 | locus YDR137W, strain rgp1, hits give low values 1.07 | locus YDR150W, strain NUM1, hits give low values 1.02 | locus YDR159W, strain sac3, hits give low values 0.994 | locus YDR162C, strain NBP2, hits give low values 1.02 | locus YDR195W, strain ref2 1 | locus YDR297W, strain sur2, hits give low values 1.01 | locus YDR318W, strain mcm21, hits give low values 1.01 | locus YDR334W, strain swr1, hits give low values 1.01 | locus YDR335W, strain msn5, hits give low values 1.01 | locus YDR388W, hits give low values 1.02 | locus YDR392W, strain spt3, hits give low values 0.965 | locus YDR502C, strain sam2, hits give low values 1.02 | locus YEL003W, strain gim4, hits give low values 1.01 | locus YEL037C, strain rad23, hits give low values 1.01 | locus YEL061C, strain CIN8 (second series), hits give low values 1.01 | locus YEL061C, strain CIN8, hits give low values 1 | locus YER015W, strain faa2, hits give low values 1.02 | locus YER016W, strain bim1, hits give low values 1.01 | locus YER110C, hits give low values 1.02 | locus YER111C, strain swi4, hits give low values 1.01 | locus YER155C, strain BEM2 (second series), hits give low values 1.02 | locus YER155C, strain BEM2, hits give low values 1.02 | locus YER167W, strain BCK2, hits give low values 1 | locus YFR010W, strain ubp6, hits give low values 0.996 | locus YGL078C, strain dbp3, hits give low values 1.02 | locus YGL086W, strain mad1, hits give low values 1.01 | locus YGL167C, strain pmr1, hits give low values 1.01 | locus YGL173C, strain kem1, hits give low values 1.01 | locus YGL227W, strain vid30, hits give low values 1.02 | locus YGL240W, strain doc1, hits give low values 1.04 | locus YGL248W, strain PDE1, hits give low values 1.01 | locus YGL253W, strain hxk2, hits give low values 0.96 | locus YGR078C, strain PAC10, hits give low values 1 | locus YGR135W, strain pre9, hits give low values 1 | locus YGR252W, strain gcn5, hits give low values 0.909 | locus YHR013C, strain ard1, hits give low values 1.02 | locus YHR027C, strain rpn1, hits give low values 1 | locus YHR030C, strain SLT2, hits give low values 1.02 and 1.01 | locus YHR079C, strain IRE1 (second series), hits give low values 1.03 | locus YHR079C, strain IRE1, hits give low values 0.984 | locus YHR094C, strain hxt1, hits give low values 1.06 | locus YHR129C, strain ARP1, hits give low values 1.01 | locus YHR142W, strain chs7, hits give low values 0.976 | locus YHR200W, strain rpn10, hits give low values 1 | locus YIL066C, strain RNR3, hits give low values 1.01 | locus YIL073C, strain SPO22, hits give low values 1.07 | locus YIL125W, strain kgd1, hits give low values 1.03 | locus YIR030C, strain dcg1, hits give low values 1.03 | locus YJL092W, strain hpr5, hits give low values 1.01 | locus YJL095W, strain BCK1 (second series), hits give low values 1.02 | locus YJL095W, strain BCK1, hits give low values 0.976 and 0.998 | locus YJL115W, strain asf1, hits give low values 1.01 | locus YJL129C, strain trk1, hits give low values 1.03 | locus YJL134W, strain LCB3, hits give low values 1.03 | locus YJL154C, strain vps35, hits give low values 1.02 | locus YJL164C, strain tpk1, hits give low values 1.01 | locus YJL166W, strain qcr8, hits give low values 1.02 | locus YJL168C, strain set2, hits give low values 1.03 | locus YJL187C, strain SWE1 (second series), hits give low values 1.02 | locus YJL187C, strain SWE1, hits give low values 1.01 | locus YJR043C, strain POL32, hits give low values 0.999 | locus YJR066W, strain TOR1, hits give low values 0.949
